The source of these data is PubChem BioAssay (NCATS).

Values without a mark were called inactive. Inconclusive results are not listed. Active and inactive are the calls of the source. The call rests on the fitted dose curve; in most records, active means well fitted curve in the direction sought with a large enough effect; inconclusive means small, poorly fitted or top-dose-only effect, or another doubt; inactive means no such curve, though single readings can be large; an effect the other way counts as inactive or inconclusive. Where a SMILES comes first, the peptide text is derived from it. [ ]: non-standard residue; d: D form. ξ: configuration not given here. ξTyr(βOH) = NC(C(=O)O)C(O)c1ccc(O)cc1

The target in assay [1] is Glutathione peroxidase 1 (Homo sapiens) (UniProt P07203). Description: Primary qHTS Assay for Inhibitors of Recombinant Selenoprotein Glutathione Peroxidase 1 (GPX1) (AID 1845191). Further: nearly all actives have a fitted effect of over 65% in size. An outline of the steps: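 GPX1 10 nM, GR 100 nM, GSH 1 mM, NADPH 0.5 mM, CHP 0.5 mM (final). 30-min cpd preincubation, RT. Ex340/Em450 read t=0, t=15 min.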
(In qHTS, concentration-response curves come from the screen itself.)

Assay [2] concerns the target Phospholipid hydroperoxide glutathione peroxidase GPX4 (Homo sapiens) (UniProt P36969). In words: Primary qHTS Assay for Inhibitors of Recombinant Selenoprotein Glutathione Peroxidase 4 (GPX4) (AID 1845192). Further: nearly all actives have a fitted effect of over 65% in size. On activity change, negative = inhibition: series mostly up to about 50 µM; on the % scale 0 is the no-effect control and ±100 the full control effect. An outline of the steps: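 qHTS, GR-coupled: GPX4 200 nM + cpd 30 min RT → GSH 1 mM, NADPH 0.5 mM, GR 100 nM → CHP 0.5 mM start; fluor 340/450 at t0 and t15 min; no-enzyme wells as control.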

Assay [3] deals with Luciferin 4-monooxygenase (Photinus pyralis) (UniProt P08659). In words: Primary firefly luciferase (FLuc) qHTS assay for identification of artifact compounds. (AID 1845220). Further: nearly all actives have a fitted effect of over 60% in size. Further: potency means the concentration at half of the fitted maximal effect.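 On activity change, negative = inhibition: series mostly up to about 54 µM; plate controls were DMSO vehicle for no effect and no enzyme for full effect.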 A digest of the protocol:
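In this counter-screen for luciferase artifacts, test compounds met substrate (10 uM each luciferin and ATP) before 10 nM enzyme started the reaction. Light output was measured 5 min later.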

Assay [4] in a line: Primary fluorescence-based thiol-reactive (MSTI) qHTS assay for identification of artifact compounds. (AID 1845221). Further: nearly all actives have a fitted effect of over 65% in size. Further: potency means the concentration at half of the fitted maximal effect.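 On activity change, negative = thiol reactive: series mostly up to about 54 µM; thiol-reactive compounds lower the probe fluorescence signal.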 An outline of the steps:
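Reactivity toward the thiol probe MSTI (4 uM) is scored by fluorescence at Ex/Em 525/598 nm after 1 h at room temperature. Acetyl-MSTI and MSTI define the activity scale.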

Sequence of Phospholipid hydroperoxide glutathione peroxidase GPX4 (Homo sapiens) (P36969 whole entry, looked up): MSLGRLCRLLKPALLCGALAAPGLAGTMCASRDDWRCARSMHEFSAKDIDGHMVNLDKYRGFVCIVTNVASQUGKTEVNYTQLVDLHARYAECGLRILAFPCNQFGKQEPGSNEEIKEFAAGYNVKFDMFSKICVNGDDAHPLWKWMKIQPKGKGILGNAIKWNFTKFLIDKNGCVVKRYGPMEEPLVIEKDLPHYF
Sequence of Glutathione peroxidase 1 (Homo sapiens) (P07203 whole entry, looked up): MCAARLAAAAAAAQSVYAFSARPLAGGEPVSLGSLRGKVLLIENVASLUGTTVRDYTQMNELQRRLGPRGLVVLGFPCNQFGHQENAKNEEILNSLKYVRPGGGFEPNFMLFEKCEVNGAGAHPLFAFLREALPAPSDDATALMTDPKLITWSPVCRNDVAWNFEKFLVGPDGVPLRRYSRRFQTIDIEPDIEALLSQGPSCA

With `COc1ccc(NC(=O)c2ccc(-c3ccc(C(N)=O)cc3C)cc2)cc1N1CCN(C)CC1`, the Potency entry in assay [1], in assay [2], in assay [3] and in assay [4] was “inactive” each time.
Regarding `CNc1nc(Cc2ccccc2)nc2c1CCNC[C@@H]2C`, the Potency entry in assay [1], in assay [2], in assay [3] and in assay [4] was “inactive” throughout.
Turning to `CC(C)(O)C1CC=C(C(=O)OC[C@H]2O[C@@H](Oc3cc(C(=O)O)cc(O)c3O)[C@H](O)[C@@H](O)[C@@H]2O)CC1` (some centres undefined), the Potency entry in assay [1], in assay [2] and in assay [3] was “inactive” in each case. Further, in assay [4], the Potency was 5.19 µM (active).
Consider `C=CCC/C=C/C#CCCCCCCCC[C@H]1C(=O)O[C@H](C)[C@@H]1O`, for which the Potency result in assay [1], in assay [2] and in assay [3] was “inactive” in each case.
Consider `O=C(O)Cn1nnc(-c2ccc(CN(CCCCOc3ccc(CN4CCCC4)cc3)CCc3ccccc3)cc2)n1`, for which the Potency result in assay [1], in assay [2], in assay [3] and in assay [4] was “inactive” each time.
Regarding `NC[C@@H]1O[C@@H](O[C@@H]2[C@@H](O[C@@H]3O[C@H](CO)[C@@H](O)[C@H]3O)[C@H](O)[C@@H](N)C[C@H]2N)[C@@H](N)[C@H](O)[C@H]1O`, the Potency result in assay [1] and in assay [2] was “inactive” each time. Further, the outcome in assay [3] was “inactive [at 11.6 µM]”. Further, the activity change, negative = thiol reactive in assay [4] was -13.5% [at 11.5 µM].
In the case of `C[C@@H]1O[C@@H](O[C@H]2[C@H](OC(=O)[C@]34CCC(C)(C)C[C@H]3C3=CCC5[C@@]6(C)C[C@@H](O)[C@@H](O[C@@H]7O[C@H](CO)[C@@H](O)[C@H](O)[C@H]7O)[C@@](C)(CO)C6[C@H](O)C[C@@]5(C)[C@]3(C)CC4)OC[C@H](O)[C@@H]2O)[C@H](O)[C@H](O[C@@H]2OC[C@](O)(CO)[C@H]2O)[C@H]1O[C@@H]1OC[C@@H](O)[C@H](O[C@H]2O[C@H](C)[C@@H](O)[C@H](O)[C@@H]2O)[C@H]1O` (some centres undefined), the Potency entry in assay [1] and in assay [2] was “inactive” each time. Also, the activity change, negative = inhibition in assay [3] is 1.3% [at 11.6 µM]. In addition, the activity change, negative = thiol reactive in assay [4] was 412% [at 11.5 µM].
As for `Cc1onc(-c2ccccc2Cl)c1C(=O)N(C)c1ccc(Cl)cc1`, the Potency result in assay [1], in assay [2], in assay [3] and in assay [4] was “inactive” in each case.
In the case of `CC1=CCC[C@@H]2[C@@](C)(CCc3ccoc3)[C@H](C(=O)O)CC[C@@]12C`, the Potency result in assay [1], in assay [2], in assay [3] and in assay [4] was “inactive” throughout.
Regarding `COc1c(C)c(OCC=C(C)C)cc2c1COC2=O`, the Potency entry in assay [1], in assay [2], in assay [3] and in assay [4] was “inactive” throughout.
In the case of `C=CC1(C)CC=C2C(CCC3C(C)(C(=O)O)CCCC23C)C1` (centres undefined), the Potency result in assay [1], in assay [2], in assay [3] and in assay [4] was “inactive” in each case.
Regarding `CC1=CC(=O)CC(C)(C)[C@@]1(O)/C=C/C(C)O[C@@H]1O[C@H](CO)[C@@H](O)[C@H](O)[C@H]1O` (some centres undefined), the Potency result in assay [1], in assay [2], in assay [3] and in assay [4] was “inactive” throughout.
Regarding `O=C(CCCCC1CCCCC1)N1CCC(c2cnc[nH]2)CC1`, the Potency result in assay [1], in assay [2], in assay [3] and in assay [4] was “inactive” in each case.
On to `C=C1C(O)C(O)C2(CC3C(C)=CCC4C(C)(C(=O)O)CCCC34C)OC2C1O` (centres undefined), for which the Potency result in assay [1], in assay [2] and in assay [3] was “inactive” each time. Besides, the Potency in assay [4] was 5.21 µM (active).
Take `CC(C)C1NC(=O)CNC(=O)C2CCCN2C(=O)C(Cc2c[nH]c3ccccc23)NC(=O)CNC(=O)C(C(O)c2ccc(O)cc2)NC(=O)CNC1=O` (centres undefined) (cyclo(G[ξTyr(βOH)]GWPGV); configuration not given here): the Potency entry in assay [1], in assay [2], in assay [3] and in assay [4] was “inactive” throughout.
As for `Cc1nnc(-c2ccc3occ(-c4ccc(S(C)=O)cc4)c3c2)o1` (centres undefined), the Potency result in assay [1], in assay [2], in assay [3] and in assay [4] was “inactive” each time.
For `C=C1CC/C=C(/CO)C(=O)C[C@@H]2[C@@H]1C[C@@]2(C)COC(C)=O`, the Potency result in assay [1], in assay [2] and in assay [3] was “inactive” each time. The Potency in assay [4] is 11.9 µM (active).
`CC[C@H](C)[C@H](NC(=O)[C@H](Cc1ccc(O)cc1)NC(=O)[C@@H](N)C(C)C)C(=O)N[C@@H](Cc1cnc[nH]1)C(=O)N1CCC[C@H]1C(=O)N[C@@H](Cc1ccccc1)C(=O)O`: the figures for the outcome in assay [1] and in assay [3] were “inactive [at 4.49 µM]” and “inactive [at 6.45 µM]”, respectively. For the same molecule, in assay [2], the activity change, negative = inhibition is 4.63% [at 4.52 µM]. The activity change, negative = thiol reactive in assay [4] is 19.3% [at 6.41 µM].
`COc1c(C)c(OCC=C(C)C)cc2c1CNC2=O`: the Potency entry in assay [1], in assay [2], in assay [3] and in assay [4] was “inactive” in each case.
On to `C[C@H]1[C@H](C)C[C@@H](C(=O)O)C2CC[C@]3(C)C(=CC[C@@H]4[C@@]5(C)CC[C@H](O)C(C)(C)[C@@H]5CC[C@]43C)[C@@H]21` (some centres undefined), for which the Potency result in assay [1], in assay [2], in assay [3] and in assay [4] was “inactive” each time.
For the molecule `O=C(CCc1ccccc1)c1c(O)c([C@@H]2O[C@H](CO)[C@@H](O)[C@H](O)[C@H]2O)c(O)c([C@@H]2O[C@H](CO)[C@@H](O)[C@H](O)[C@H]2O)c1O`, the Potency result in assay [1], in assay [2] and in assay [3] was “inactive” in each case.
For the molecule `CCCN(CCN1CCN(c2ccccc2OC)CC1)C1CCc2ncsc2C1` (centres undefined), the Potency entry in assay [1], in assay [2], in assay [3] and in assay [4] was “inactive” each time.
With `COc1cc(C(C)=O)ccc1O[C@@H]1O[C@H](CO)[C@@H](O)[C@H](O)[C@H]1O`, the Potency result in assay [1], in assay [2], in assay [3] and in assay [4] was “inactive” each time.
As for `c1ccc2c(Nc3nnc(-c4ccncc4)s3)cccc2c1`, the Potency entry in assay [1], in assay [2] and in assay [4] was “inactive” throughout. Moreover, the Potency in assay [3] is 7.57 µM (active).
